Screening data (PubChem)
Shown are actives, neighbours in structure and some others; about 3.5% of the full set was active somewhere.
BoNT-A LC inh2: inhibitors of Botulinum neurotoxin A light chain protease | multiplex microsphere protease substrate cleavage, flow cytometry | inhibition, % at 10 µM | 0.17% of 360,000 active | AID 588499; further: plate controls were buffer without enzyme for full effect and enzyme alone for no effect
BoNT-F LC inh: blocks Botulinum neurotoxin F light chain protease; inhibition, % at 10 µM; AID 588497; Multiplex microsphere protease cleavage assay, flow cytometry; 0.22% of 360,000 active; in the data active means inhibition above about 35%, passing the limit was not always enough; inconclusive means no clear call, values can overlap the other calls; further: plate controls were buffer without enzyme for full effect and enzyme alone for no effect
Autofluor counter: compound fluorescence in toxin protease inhibitor counterscreen | compound autofluorescence counterscreen, microsphere flow cytometry; stronger effect = higher value | AID 624483 | 3.1% of 360,000 active | fluorescence intensity (no concentration beside the values); in the data active means fluorescence intensity above about 16000; inconclusive means no clear call, values can overlap the other calls
Anthrax LF prot: blocks Bacillus anthracis lethal factor protease | P15917 | multiplex microsphere protease cleavage assay, LF | inhibition, % at 10 µM | 0.12% of 360,000 active | AID 588501; further: plate controls were buffer without enzyme for full effect and enzyme alone for no effect
Target sequence (P15917 whole entry, looked up): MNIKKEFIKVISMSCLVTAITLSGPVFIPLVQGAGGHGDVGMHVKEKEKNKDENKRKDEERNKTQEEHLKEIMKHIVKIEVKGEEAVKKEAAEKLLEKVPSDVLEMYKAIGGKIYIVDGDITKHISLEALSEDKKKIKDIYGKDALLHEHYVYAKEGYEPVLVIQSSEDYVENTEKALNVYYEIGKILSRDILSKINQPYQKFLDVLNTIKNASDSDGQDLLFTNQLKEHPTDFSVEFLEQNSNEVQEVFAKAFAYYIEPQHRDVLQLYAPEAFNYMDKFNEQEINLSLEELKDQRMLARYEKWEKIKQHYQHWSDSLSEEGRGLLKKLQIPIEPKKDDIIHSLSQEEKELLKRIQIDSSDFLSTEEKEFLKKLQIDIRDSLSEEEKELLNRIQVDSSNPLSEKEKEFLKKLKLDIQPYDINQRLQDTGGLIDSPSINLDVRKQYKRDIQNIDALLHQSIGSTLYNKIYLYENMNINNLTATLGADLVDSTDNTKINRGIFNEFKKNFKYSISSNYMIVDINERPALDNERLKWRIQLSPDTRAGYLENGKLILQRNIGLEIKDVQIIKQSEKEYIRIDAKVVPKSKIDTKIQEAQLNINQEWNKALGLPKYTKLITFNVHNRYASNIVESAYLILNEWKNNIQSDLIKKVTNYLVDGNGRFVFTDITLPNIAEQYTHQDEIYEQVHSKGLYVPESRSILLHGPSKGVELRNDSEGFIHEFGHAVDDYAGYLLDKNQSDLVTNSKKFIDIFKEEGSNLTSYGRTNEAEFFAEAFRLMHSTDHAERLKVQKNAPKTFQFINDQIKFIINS
Starred values were filed as active, the others as inactive; ? = inconclusive. Unless noted, no stated cut-off is given here; in the data, active means inhibition above about 30%; inconclusive means no clear call, values can overlap the other calls; inactive means below that.

SMILES	BoNT-A LC inh2	BoNT-F LC inh	Autofluor counter	Anthrax LF prot
CCSC1=C(C#N)C2(CCCCC2)C(C#N)C(=O)N1 (stereo not drawn)	?	2	20210*	1
Cn1c(=O)c2c(nc(CN3CCN(C(=O)c4ccco4)CC3)n2CCc2ccccc2)n(C)c1=O	3	3	21635*	-1
COCCNS(=O)(=O)c1ccc(C2CNC(=O)C2)cc1 (stereo not drawn)	0	-1	5261	-2
O=C(O)c1cc(-c2ccc(Cl)cc2)n(-c2ccc(Cl)cc2)n1	-1	-8	5082	0
FC(F)(F)c1cc(Sc2ccccc2)nc(-c2ccccn2)n1	0	-2	16298*	-2
CCOC(=O)/C=C1\CC(=O)Nc2cc(C)c(C)cc2N1	-2	-2	20731*	-1
CN(Cc1ccccc1)C(=O)c1[nH]cnc1C(=O)Nc1ccon1	0	0	3741	-4
CC(C)(C)OC(=O)N1Cc2ccccc2C[C@H]1C(=O)NC1CCCC1	-3	-5	3354	4
CSc1ccccc1NC(=O)CN(c1cccc(C)c1)S(C)(=O)=O	-4	-6	23782*	1
Cc1nn(CCOc2ccccc2)c(=O)n1-c1ccc(F)cc1	1	1	16122	-5
O=C(NCc1ccccc1Cl)C1CCCN1S(=O)(=O)c1ccccc1F (stereo not drawn)	1	7	4411	-1
CCCC(=O)Nc1c(-c2ccc(OC)cc2)c(=O)c2ccccc2n1C	0	-3	11300	-4
CCOC(=O)C1(Cc2cccc(OC)c2)CCN(Cc2cccn2-c2ccccn2)CC1	0	-1	2572	0
COc1ccc2oc(=O)c(-c3nc(C)cs3)cc2c1	?	12	20394*	7
Oc1ccc(C=NCC2COc3ccccc3O2)cc1 (stereo not drawn)	2	-1	20126*	0
Cc1nnc(SCCn2c(N3CCC(C)CC3)nc3c2c(=O)[nH]c(=O)n3C)s1	2	3	16118	0
O=C(Nc1ccc(CN2CCOCC2)cc1)c1ccc(-c2cccc(Cl)c2)o1	0	0	20353*	-1
Cc1nc2nc(C)c(CCC(=O)N3CCN(c4ccccn4)CC3)c(C)n2n1	-1	-3	23157*	-5
Cc1cccc(CSc2nnc(NC(=O)c3ccco3)s2)c1	-4	-7	24019*	-3
COc1ccc(-c2cnn3c4c(c(C)nc23)CCN4C2CCCC2)cc1OC	-2	-4	17372*	-2
COc1ccc(NC(=O)/C(C#N)=C\c2ccc(N3CCOCC3)o2)cc1	-1	8	6770	1
N#CC(c1ccccn1)(c1ncc(C(F)(F)F)cc1Cl)N1CCOCC1 (stereo not drawn)	?	1	22287*	-7
CC1=C(C(=O)Nc2ccccc2)C(c2ccco2)NC(=S)N1 (stereo not drawn)	-2	-7	24277*	-1
O=C(C1=C(O)C(=O)N(CCN2CCOCC2)C1c1cccc(Br)c1)c1cc2ccccc2o1 (stereo not drawn)	0	0	5688	-1
CC1CN(S(=O)(=O)c2ccc(F)cc2)C(C)N1C(=O)N1CCOCC1 (stereo not drawn)	-1	-5	4579	1
SMILES	BoNT-A LC inh2	BoNT-F LC inh	Autofluor counter	Anthrax LF prot
COc1cccc(OC)c1OCCCc1c(C)n[nH]c1C	-1	-14	10100	-2
O=S(=O)(c1ccc(Cl)cc1Br)N1CCCCC1	-2	-7	20568*	1
O=C(NC1(C(F)(F)F)NC(=O)N(c2ccc(F)c(Cl)c2)C1=O)c1ccncc1 (stereo not drawn)	-3	-2	23968*	-4
Brc1cccc(-c2nnc3sc(CN4CCCCC4)cn23)c1	0	-7	9738	0
O=S(=O)(c1ccccc1F)N1CCN(Cc2cc3c(cc2Br)OCCO3)CC1	-1	3	3915	-6
CC(C)C(NC(=O)c1ccccc1F)C(=O)Nc1nccs1 (stereo not drawn)	0	-3	3227	3
Cc1ccccc1N=C1C(=O)Nc2ccccc21	0	-3	3963	-6
CC1CCCCC1NC(=O)CCCCCn1c(=S)[nH]c2ccccc2c1=O (stereo not drawn)	0	-3	3412	-5
COc1ccc(-c2c(C)n([O-])c(C)c(-c3ccccc3)[n+]2=O)cc1OC	2	4	21301*	-3
O=C(Nc1cccc2ccccc12)c1nn(C23CC4CC(CC(C4)C2)C3)cc1[N+](=O)[O-]	-2	-4	24019*	-2
Nc1ccccc1C(=O)N/N=C1\C2CN3CCN(C2)CC1(c1ccccc1)C3	1	-3	9579	-10
CC(=O)Nc1ccc(C(=O)Cn2nnc3ccccc3c2=O)cc1	3	2	18940*	-2
CCOC(=O)N1CCN(Cc2nc3c(c(=O)[nH]c(=O)n3C)n2Cc2cc(C)ccc2C)CC1	?	2	20382*	2
N[C@@H](Cc1ccccc1)c1nnc(SCc2ccccc2Cl)o1	?	-5	19863*	1
Cn1c(=O)c2c(nc(NCc3ccco3)n2CCc2ccccc2)n(C)c1=O	1	-3	2986	-2
CCc1noc(C)c1C(=O)N(C)CC(=O)Nc1ccc(Br)cc1C	-15	-15	6676	-8
COCCOC(=O)c1c(N)n(Cc2ccccc2)c2nc3ccccc3nc12	4	?	4009	0
CC12C=CC3(CN(Cc4ccccc4)C(=O)C3C1C(=O)NCc1ccco1)O2 (stereo not drawn)	4	6	20657*	-13
O=C(c1ccccc1)c1nn(-c2ccccc2)c2nnc(Cc3ccccc3)c(=O)n12	-2	-2	17139*	-2
COc1ccc(C)cc1S(=O)(=O)N1CCCC(N2CCN(c3ccccc3)CC2)C1 (stereo not drawn)	0	0	4021	-6
Cc1ccc2[nH]c3c(c2c1)CN(C(=O)CN1CCN(c2cccc(C)c2C)CC1)CC3	2	18	5361	1
COc1ccc(S(=O)(=O)NCCOc2ccccc2)cc1OC	1	4	22108*	0
CCn1cc(C(=O)NCc2ccco2)c(=O)c2cc(S(=O)(=O)N3CC(C)CC(C)C3)ccc21 (stereo not drawn)	0	0	19725*	1
CC(=O)Oc1ccc(-c2cccc(C(=O)NCC(=O)O)c2)cc1	-2	-2	23862*	-1
Cc1c(Cl)ccc2c1NC(=O)[C@]21N[C@@H](Cc2ccccc2)[C@H]2C(=O)N(c3ccc(F)cc3)C(=O)[C@H]21	?	-1	23930*	-2
CC(C)c1ccc(CN(C(=O)c2cccs2)C2CCS(=O)(=O)C2)cc1 (stereo not drawn)	0	6	5616	0
N/C(=N\OC(=O)c1ccc(Cl)c([N+](=O)[O-])c1)c1ccccc1	5	63*	3228	-11
CCOc1ccc(NC(=O)c2ccc(F)c(S(=O)(=O)N3CCN(c4ccccn4)CC3)c2)cc1	?	1	16376*	-2
CC(C)Oc1ccc(CSc2nnc3n(C)c(=O)c4c5c(sc4n23)CCCC5)cc1	?	0	24669*	-1
COc1cccc(NC(=O)N(C)C[C@@H]2OCc3cn(nn3)CCCC(=O)N([C@H](C)CO)C[C@H]2C)c1	0	-4	3428	-4
